The full data set covers some 7,900 targets. This sample favours those with a hit. About 0.6% of all pairs of compound and target were hits. A number with no mark means an inactive call.
Columns and labels:
Assay in all cases: log2 fold change, soluble protein after heating vs DMSO (PISA); higher = thermal stabilisation; K562 cells, 10 uM, 30 min; active = over 0.2 and 3.5 SD of the protein, either way, in both replicates (recomputed)
[1] = compound: CC1=C(C=C(C=C1)NC(=O)C2=CC(=CC=C2)C(C)(C)C#N)NC3=CC4=C(C=C3)N=CN(C4=O)C
How it was run: (§1)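 Quantification of soluble protein used TMTpro 16plex LC-MS/MS, with channel sums equalised. Samples were the supernatant after 21,000xg for 90 min of pooled aliquots from K562 cells (2×10^6 cells/mL) treated with 10 μM compound for 30 min, heated for 3 min over 48°C-58°C, and extracted in PBS with 0.5% NP-40 at 4°C. Values, from duplicates, describe thermal stability against control samples on a log2 fold-change scale.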

[2] = compound: CC1=C(C=C(C=C1)NC(=O)C2=CC(=CC=C2)N(C)C)NC(=O)C3=CC=C(C=C3)O
How it was run: as §1

[3] = compound: CC1=CC=C(C=C1)SC2=C3C=C(SC3=CN=C2)C(=O)N
How it was run: as §1

[4] = compound: CC1=NC(=CC=C1)C2=C(N=C(N2)C(C)(C)C)C3=CC4=NC=CN=C4C=C3
How it was run: as §1

Nexturastat A = compound: CCCCN(Cc1ccc(C(=O)NO)cc1)C(=O)Nc1ccccc1 [Nexturastat A]
How it was run: as §1

vemurafenib = compound: CCCS(=O)(=O)Nc1ccc(F)c(C(=O)c2c[nH]c3ncc(-c4ccc(Cl)cc4)cc23)c1F [vemurafenib]
How it was run: as §1

[5] = compound: CCCS(=O)(=O)Nc1ccc(F)c(C(=O)c2c[nH]c3ncc(Cl)cc23)c1F
How it was run: as §1

[6] = compound: CCCc1cc(C)[nH]c(=O)c1CNC(=O)c1cc(-c2ccnc(N3CCN(C)CC3)c2)cc2c1cnn2C(C)C
How it was run: as §1

givinostat = compound: CCN(CC)Cc1ccc2cc(COC(=O)Nc3ccc(C(=O)NO)cc3)ccc2c1 [givinostat]
How it was run: as §1

barasertib = compound: CCN(CCCOc1ccc2c(Nc3cc(CC(=O)Nc4cccc(F)c4)[nH]n3)ncnc2c1)CCOP(=O)(O)O [barasertib]
How it was run: as §1

Sequence of UniProt Q08334 (Q08334 whole entry, looked up): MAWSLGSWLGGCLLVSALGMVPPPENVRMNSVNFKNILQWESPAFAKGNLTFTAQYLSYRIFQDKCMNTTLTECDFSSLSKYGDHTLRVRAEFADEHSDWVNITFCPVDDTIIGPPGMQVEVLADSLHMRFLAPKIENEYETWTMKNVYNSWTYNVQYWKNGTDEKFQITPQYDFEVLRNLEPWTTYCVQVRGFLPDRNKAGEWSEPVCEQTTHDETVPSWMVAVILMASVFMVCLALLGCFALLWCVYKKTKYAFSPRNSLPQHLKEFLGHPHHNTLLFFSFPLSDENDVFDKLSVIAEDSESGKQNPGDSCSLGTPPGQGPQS
Sequence of UniProt Q9NYL2 (Q9NYL2 whole entry, looked up): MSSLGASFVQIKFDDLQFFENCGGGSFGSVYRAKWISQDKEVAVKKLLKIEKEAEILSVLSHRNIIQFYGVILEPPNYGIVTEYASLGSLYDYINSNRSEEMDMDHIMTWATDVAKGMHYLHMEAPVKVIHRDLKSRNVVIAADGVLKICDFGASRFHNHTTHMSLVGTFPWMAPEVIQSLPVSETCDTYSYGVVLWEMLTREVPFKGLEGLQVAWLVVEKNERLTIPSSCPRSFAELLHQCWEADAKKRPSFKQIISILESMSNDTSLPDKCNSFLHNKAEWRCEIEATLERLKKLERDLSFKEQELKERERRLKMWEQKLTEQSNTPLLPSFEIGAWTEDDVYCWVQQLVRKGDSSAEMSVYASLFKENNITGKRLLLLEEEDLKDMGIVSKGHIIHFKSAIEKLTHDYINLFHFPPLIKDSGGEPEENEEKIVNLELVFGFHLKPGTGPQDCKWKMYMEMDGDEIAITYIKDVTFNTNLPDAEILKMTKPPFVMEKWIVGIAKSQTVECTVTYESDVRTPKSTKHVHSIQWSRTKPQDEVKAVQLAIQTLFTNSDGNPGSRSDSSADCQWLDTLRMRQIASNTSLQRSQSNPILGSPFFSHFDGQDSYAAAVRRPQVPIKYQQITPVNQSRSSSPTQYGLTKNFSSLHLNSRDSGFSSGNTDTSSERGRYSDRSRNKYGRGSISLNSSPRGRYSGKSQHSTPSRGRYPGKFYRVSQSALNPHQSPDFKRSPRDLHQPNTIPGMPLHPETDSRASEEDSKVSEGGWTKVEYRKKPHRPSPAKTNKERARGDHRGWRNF
Sequence of UniProt Q71SY5 (Q71SY5 whole entry, looked up): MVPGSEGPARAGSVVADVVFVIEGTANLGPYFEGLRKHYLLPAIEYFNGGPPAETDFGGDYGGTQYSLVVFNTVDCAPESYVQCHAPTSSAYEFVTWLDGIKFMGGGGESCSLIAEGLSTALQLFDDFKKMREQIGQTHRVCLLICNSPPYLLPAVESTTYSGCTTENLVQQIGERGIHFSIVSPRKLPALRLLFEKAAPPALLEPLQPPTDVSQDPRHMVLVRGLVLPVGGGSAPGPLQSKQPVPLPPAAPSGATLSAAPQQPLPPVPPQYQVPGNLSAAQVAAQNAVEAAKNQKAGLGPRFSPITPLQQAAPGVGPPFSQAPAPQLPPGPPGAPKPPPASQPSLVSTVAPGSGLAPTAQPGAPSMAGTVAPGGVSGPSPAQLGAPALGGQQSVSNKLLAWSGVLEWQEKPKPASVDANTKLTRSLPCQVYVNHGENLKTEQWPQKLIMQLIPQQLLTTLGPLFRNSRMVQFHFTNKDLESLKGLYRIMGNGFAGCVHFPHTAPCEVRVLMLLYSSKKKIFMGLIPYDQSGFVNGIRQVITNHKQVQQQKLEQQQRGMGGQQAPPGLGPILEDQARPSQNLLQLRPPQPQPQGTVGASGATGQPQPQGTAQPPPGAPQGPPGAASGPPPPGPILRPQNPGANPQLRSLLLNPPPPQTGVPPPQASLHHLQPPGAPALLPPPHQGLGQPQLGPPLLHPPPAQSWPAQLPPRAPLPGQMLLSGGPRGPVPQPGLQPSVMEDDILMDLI
Sequence of UniProt Q9Y4K4 (Q9Y4K4 whole entry, looked up): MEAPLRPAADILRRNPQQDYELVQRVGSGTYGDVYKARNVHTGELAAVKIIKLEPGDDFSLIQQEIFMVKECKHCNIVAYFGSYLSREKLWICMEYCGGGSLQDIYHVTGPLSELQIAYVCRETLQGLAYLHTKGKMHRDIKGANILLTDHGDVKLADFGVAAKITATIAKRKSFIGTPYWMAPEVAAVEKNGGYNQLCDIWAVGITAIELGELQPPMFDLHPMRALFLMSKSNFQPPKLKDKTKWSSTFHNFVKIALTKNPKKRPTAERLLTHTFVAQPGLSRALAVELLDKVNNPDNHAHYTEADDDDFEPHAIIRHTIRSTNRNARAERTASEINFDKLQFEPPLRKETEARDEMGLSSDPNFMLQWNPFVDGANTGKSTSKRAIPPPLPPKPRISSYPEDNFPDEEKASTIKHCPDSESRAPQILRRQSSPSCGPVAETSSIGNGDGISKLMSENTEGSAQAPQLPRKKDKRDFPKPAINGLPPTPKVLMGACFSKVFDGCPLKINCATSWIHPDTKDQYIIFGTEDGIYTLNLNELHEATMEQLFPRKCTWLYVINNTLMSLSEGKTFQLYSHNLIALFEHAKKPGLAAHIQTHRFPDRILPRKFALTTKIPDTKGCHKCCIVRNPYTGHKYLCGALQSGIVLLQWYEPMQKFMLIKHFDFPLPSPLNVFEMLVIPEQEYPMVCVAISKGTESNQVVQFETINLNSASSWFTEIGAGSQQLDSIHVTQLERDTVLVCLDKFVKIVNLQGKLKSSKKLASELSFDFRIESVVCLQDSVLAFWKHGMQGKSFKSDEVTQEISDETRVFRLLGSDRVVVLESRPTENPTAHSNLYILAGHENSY
Sequence of UniProt O14880 (O14880 whole entry, looked up): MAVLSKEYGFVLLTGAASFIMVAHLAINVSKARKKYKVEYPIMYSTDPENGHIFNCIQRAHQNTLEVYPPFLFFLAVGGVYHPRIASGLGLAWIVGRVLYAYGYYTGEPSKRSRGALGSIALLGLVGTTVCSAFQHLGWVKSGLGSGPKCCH
Sequence of UniProt Q9BY66 (Q9BY66 whole entry, looked up): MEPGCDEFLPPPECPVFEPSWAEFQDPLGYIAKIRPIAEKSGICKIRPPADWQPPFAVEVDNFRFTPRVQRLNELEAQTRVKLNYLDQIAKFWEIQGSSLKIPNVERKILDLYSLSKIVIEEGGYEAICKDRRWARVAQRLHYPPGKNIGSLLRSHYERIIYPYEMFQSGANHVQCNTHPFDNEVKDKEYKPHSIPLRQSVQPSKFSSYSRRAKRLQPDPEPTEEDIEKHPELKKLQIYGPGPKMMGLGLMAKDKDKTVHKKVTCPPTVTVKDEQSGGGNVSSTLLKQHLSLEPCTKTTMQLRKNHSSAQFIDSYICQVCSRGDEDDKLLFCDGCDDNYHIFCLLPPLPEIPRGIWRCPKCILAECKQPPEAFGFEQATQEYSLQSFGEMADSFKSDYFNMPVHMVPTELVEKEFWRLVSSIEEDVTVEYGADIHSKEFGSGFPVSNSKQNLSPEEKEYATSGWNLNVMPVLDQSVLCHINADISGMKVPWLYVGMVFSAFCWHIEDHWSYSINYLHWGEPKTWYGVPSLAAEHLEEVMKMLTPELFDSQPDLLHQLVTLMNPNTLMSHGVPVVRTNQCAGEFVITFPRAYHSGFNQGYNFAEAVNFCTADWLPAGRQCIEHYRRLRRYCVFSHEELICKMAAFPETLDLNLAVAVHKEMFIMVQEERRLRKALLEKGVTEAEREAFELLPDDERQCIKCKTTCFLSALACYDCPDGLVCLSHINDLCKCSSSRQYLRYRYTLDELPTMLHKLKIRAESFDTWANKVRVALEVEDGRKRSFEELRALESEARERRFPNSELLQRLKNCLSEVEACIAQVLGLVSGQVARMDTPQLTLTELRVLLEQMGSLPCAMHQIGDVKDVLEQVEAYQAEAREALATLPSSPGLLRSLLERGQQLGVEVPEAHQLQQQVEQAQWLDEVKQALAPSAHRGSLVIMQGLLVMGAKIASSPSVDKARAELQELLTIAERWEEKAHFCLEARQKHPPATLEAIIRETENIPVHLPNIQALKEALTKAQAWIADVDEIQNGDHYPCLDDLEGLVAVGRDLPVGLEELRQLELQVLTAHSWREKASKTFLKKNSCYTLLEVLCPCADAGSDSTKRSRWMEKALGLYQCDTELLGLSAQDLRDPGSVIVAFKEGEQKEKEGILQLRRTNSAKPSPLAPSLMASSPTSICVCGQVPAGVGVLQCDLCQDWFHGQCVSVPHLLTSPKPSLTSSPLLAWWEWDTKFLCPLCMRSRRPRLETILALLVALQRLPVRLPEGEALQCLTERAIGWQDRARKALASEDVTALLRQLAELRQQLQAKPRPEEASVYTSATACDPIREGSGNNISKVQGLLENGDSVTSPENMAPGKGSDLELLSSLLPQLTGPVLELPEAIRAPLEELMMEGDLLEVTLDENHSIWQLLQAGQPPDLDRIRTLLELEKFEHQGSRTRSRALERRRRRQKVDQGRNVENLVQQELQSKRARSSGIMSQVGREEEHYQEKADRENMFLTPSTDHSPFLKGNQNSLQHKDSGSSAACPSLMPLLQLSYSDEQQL
Sequence of UniProt Q92551 (Q92551 whole entry, looked up): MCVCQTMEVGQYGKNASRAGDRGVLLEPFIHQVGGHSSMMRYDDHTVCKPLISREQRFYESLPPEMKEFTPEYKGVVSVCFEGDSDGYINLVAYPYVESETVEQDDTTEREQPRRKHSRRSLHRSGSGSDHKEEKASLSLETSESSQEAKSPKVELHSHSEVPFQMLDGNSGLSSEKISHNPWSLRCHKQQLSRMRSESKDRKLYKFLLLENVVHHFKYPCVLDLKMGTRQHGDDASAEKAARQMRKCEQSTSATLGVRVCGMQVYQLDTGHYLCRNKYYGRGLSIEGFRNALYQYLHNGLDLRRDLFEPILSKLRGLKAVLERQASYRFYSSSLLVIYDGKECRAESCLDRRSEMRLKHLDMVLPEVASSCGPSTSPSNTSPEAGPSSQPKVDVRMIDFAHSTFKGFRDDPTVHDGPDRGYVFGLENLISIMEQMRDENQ
Sequence of UniProt P01116 (P01116 whole entry, looked up): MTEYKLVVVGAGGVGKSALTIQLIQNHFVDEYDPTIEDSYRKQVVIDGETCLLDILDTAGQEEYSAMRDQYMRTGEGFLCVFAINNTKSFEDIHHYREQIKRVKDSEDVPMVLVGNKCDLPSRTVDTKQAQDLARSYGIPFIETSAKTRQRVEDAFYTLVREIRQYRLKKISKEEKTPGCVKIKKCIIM

Row | Target | log2 fold change [1] | log2 fold change [2] | log2 fold change [3] | log2 fold change [4] | log2 fold change (Nexturastat A) | log2 fold change (vemurafenib) | log2 fold change [5] | log2 fold change [6] | log2 fold change (givinostat) | log2 fold change (barasertib)
1 | KDM5D isoform 3 (UniProt Q9BY66) | -0.132 | -0.144 | 0.036 | 0.039 | -0.08 | 0.003 | 0.128 | -0.004 | 0.014 | 0.108
2 | IKZF1 (UniProt Q13422) | 0.144 | 0.036 | -0.007 | 0.041 | -0.006 | 0.044 | 0.034 | 0.177 | -0.018 | -0.052
3 | IMMT isoform 2 (UniProt Q16891) | 0.053 | 0.074 | -0.05 | 0.002 | -0.155 | -0.006 | 0.018 | 0.325 | 0.045 | 0.081
4 | LAMP2 (UniProt P13473) | 0 | 0.093 | -0.043 | 0.066 | -0.104 | 0.05 | 0.048 | -0.028 | -0.02 | 0.007
5 | KRAS isoform 2 (UniProt P01116) | -0.034 | 0.046 | -0.023 | -0.026 | -0.063 | -0.03 | -0.093 | -0.073 | 0.014 | 0.003
6 | ILF3 isoform 7 (UniProt Q12906) | 0.028 | -0.068 | -0.087 | -0.036 | 0.146 | -0.036 | -0.1 | 0.102 | -0.017 | -0.125
7 | MFN2 (UniProt O95140) | -0.021 | -0.029 | 0.018 | 0.009 | -0.022 | 0.019 | 0.064 | -0.004 | 0.01 | 0.025
8 | KCT2 (UniProt Q8NC54) | 0.104 | 0.007 | 0.006 | 0.017 | -0.102 | -0.013 | -0.011 | -0.008 | -0.108 | -0.025
9 | LUM (UniProt P51884) | -0.011 | 0.403 | 0.042 | 0.061 | -0.008 | 0.069 | -0.266 |  | -0.108 | 
10 | MED12 isoform 2 (UniProt Q93074) | 0.034 | -0.202 | -0.015 | -0.09 | 0.012 |  | 0.071 | 0.023 | 0.106 | -0.135
11 | KIF1B isoform 4 (UniProt O60333) | -0.07 | 0.058 | 0.008 | 0.024 | 0.024 | 0.002 | 0.043 | 0.018 | 0.122 | 0.073
12 | KLHL18 (UniProt O94889) | -0.068 | -0.009 | 0.003 |  | -0.099 | -0.05 | -0.051 | 0.06 | -0.049 | 0.11
13 | ITM2C (UniProt Q9NQX7) | 0.096 | 0.004 | 0.187 |  | 0.084 | 0.006 | -0.014 |  | 0.09 | 0.057
14 | MFSD1 isoform 6 (UniProt Q9H3U5) | 0.056 | -0.008 | -0.046 |  | -0.106 | -0.053 | -0.059 | 0.021 | 0.008 | 0.041
15 | ITGA2B (UniProt P08514) | -0.071 | 0.064 | -0.058 | -0.052 | 0.121 | -0.105 | 0.134 |  | 0.09 | 
16 | LYN isoform 2 (UniProt P07948) | 0.056 |  | -0.079 | -0.079 | 0.376 | 0.095 | -0.296 |  | -0.168 | 

Row | Target | log2 fold change [1] | log2 fold change [2] | log2 fold change [3] | log2 fold change [4] | log2 fold change (Nexturastat A) | log2 fold change (vemurafenib) | log2 fold change [5] | log2 fold change [6] | log2 fold change (givinostat) | log2 fold change (barasertib)
17 | MED25 isoform 3 (UniProt Q71SY5) | -0.033 | 0.022 | -0.012 | -0.014 |  | 0.141 | 0.05 | -0.083 | 0.105 | 0.019
18 | KSR1 (UniProt Q8IVT5) | 0.231 | -0.007 | 0.112 | -0.028 | 0.001 | 0.046 | 0.218 | -0.132 | 0.106 | 0.013
19 | IL10RB (UniProt Q08334) | 0.19 |  | -0.012 | -0.17 | 0.082 | -0.004 | 0.018 |  | 0.088 | 0.063
20 | LNPEP (UniProt Q9UIQ6) | 0.018 | 0.03 | 0.01 | -0.009 | -0.051 | -0.013 | 0.015 | 0.008 | 0.014 | -0.009
21 | MAP3K4 isoform 2 (UniProt Q9Y6R4) | -0.012 | 0.026 | -0.018 | -0.003 | 0.008 | -0.033 | -0.001 | -0.012 | -0.015 | 0.02
22 | MAP4K5 (UniProt Q9Y4K4) | 0.01 | 0.082 | 0.025 | -0.012 | -0.042 | -0.025 | -0.008 | -0.047 | -0.024 | 0.1
23 | MAP4 isoform 5 (UniProt P27816) | 0.013 | 0.055 | -0.173 |  | 0.105 |  | -0.01 | -0.161 | -0.028 | -0.114
24 | LMBRD1 (UniProt Q9NUN5) | 0.073 | 0.02 | 0.023 |  | -0.034 | -0.101 | -0.057 | -0.077 | 0.05 | -0.039
25 | IP6K1 (UniProt Q92551) | 0.443 | 0.022 |  |  | 0.232 |  | -0.015 | 0.068 | -0.008 | 0.259
26 | LENG8 (UniProt Q96PV6) | 0.112 | -0.201 |  | 0.009 | -0.139 | 0.146 |  | 0.066 | 0.09 | 0.173
27 | MAML1 (UniProt Q92585) | -0.05 | -0.035 |  | 0.199 | 0.039 | 0.038 |  |  | 0.299 | 
28 | MAP3K20 (UniProt Q9NYL2) | -0.448 (active) | -0.098 | -0.014 | 0.03 | 0.062 | -0.254 | -0.163 | 0.022 | -0.089 | -0.02
29 | LPGAT1 (UniProt Q92604) | -0.077 | 0 | 0.034 | 0.077 | 0.036 | 0.018 | 0.086 | -0.033 | 0.064 | 0.068
30 | MGST3 (UniProt O14880) | -0.029 | 0.005 | 0 | -0.049 | 0.015 | -0.037 | -0.011 | -0.057 | 0.003 | 0.003
31 | MASTL (UniProt Q96GX5) | 0.032 | 0.187 |  | -0.056 | -0.149 | -0.028 |  | -0.032 | -0.038 | -0.013

Source: the supplement of paper PMC10849652
